Experimental data as given in PubChem BioAssay (NCI).
Several values for one entry are separate records, joined by “and”; a condition that tells them apart may be missing. Identical values can stand only once. About 79,000 compounds went through this panel and 15% of them were active in at least one assay; those are over-represented in the sample as a whole. A structure can be active in one record and inactive in another. Activity calls are given as the source filed them. Cut-off read from the data, not from the text of the source: active = growth inhibition above about 70%; inactive = the rest.

Columns and labels:
[1] = NCI Yeast Anticancer Drug Screen. Data for the rad50 strain (AID 155);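 note: 0% = growth of vehicle-only cultures of the same strain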; details: S. cerevisiae rad50 strain growth inhibition, stronger effect = higher value
How it was run: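 Yeast carrying a defined DNA repair defect were exposed to test compounds, and growth was compared with vehicle-treated controls to give percent inhibition.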

[2] = NCI Yeast Anticancer Drug Screen. Data for the mec2-1 strain (AID 157); details: S. cerevisiae mec2-1 strain, stronger effect = higher value
How it was run: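 Using mec2-1 yeast: add compound, measure growth, express inhibition versus vehicle-treated cultures.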

[3] = NCI Yeast Anticancer Drug Screen. Data for the sgs1 mgt1 strain (AID 161);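 note: 0% = growth of cultures given vehicle only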; details: S. cerevisiae sgs1 mgt1 strain, stronger effect = higher value
How it was run: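 Growth of a repair-deficient yeast mutant was monitored after compound treatment and expressed as inhibition relative to vehicle-treated cultures.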

[4] = NCI Yeast Anticancer Drug Screen. Data for the cln2 rad14 strain (AID 165);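 note: 0% = growth equal to vehicle treated cultures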; details: S. cerevisiae cln2 rad14 strain, stronger effect = higher value
How it was run: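 Yeast strain cln2 rad14, bearing defects in cell cycle control and DNA repair, serves as the test system; values reflect growth inhibition compared with vehicle.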

[5] = NCI Yeast Anticancer Drug Screen. Data for the bub3 strain (AID 167); details: S. cerevisiae bub3 mutant strain, stronger effect = higher value
How it was run: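 Compounds were applied to a genetically altered yeast strain carrying a cell-cycle control defect. Growth inhibition was scored against vehicle-treated controls.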

[6] = NCI Yeast Anticancer Drug Screen. Data for the mlh1 rad18 strain (AID 175); details: S. cerevisiae mlh1 rad18 strain growth inhibition, stronger effect = higher value
How it was run: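 Steps: expose repair-defective yeast to compound; measure growth; express inhibition against vehicle-treated controls.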

[7] = at 5.0 µM (retest, dose inferred, filed as 0.5)
[8] = at 50.0 µM (retest, dose inferred, filed as 5.0)

Compound | growth inhibition [1, 7] | growth inhibition [1, 8] | growth inhibition ([1]; at 50.0 µM) | growth inhibition [2, 7] | growth inhibition [2, 8] | growth inhibition ([2]; at 50.0 µM) | growth inhibition [3, 7] | growth inhibition [3, 8] | growth inhibition ([3]; at 50.0 µM) | growth inhibition [4, 7] | growth inhibition [4, 8] | growth inhibition ([4]; at 50.0 µM) | growth inhibition [5, 7] | growth inhibition [5, 8] | growth inhibition ([5]; at 50.0 µM) | growth inhibition [6, 7] | growth inhibition [6, 8] | growth inhibition ([6]; at 50.0 µM)
COC(O)C(=O)c1c2c(cc3c1CCC3)CCCC2 (stereo not given) | 96% (active) | 100% (active) | 81.1% (active) | 98% (active) | 99% (active) | 88.4% (active) | 98% (active) | 99% (active) | 89.1% (active) | 85% (active) | 100% (active) | 91.7% (active) | 99% (active) | 100% (active) | 90.5% (active) | 98% (active) | 100% (active) | 92.5% (active)
NCC(=O)OCN1C(=O)C2C3C=CC(C2C1=O)C1C2C(=O)N(COC(=O)CN)C(=O)C2C31 (stereo not given) | 28% (inactive) | 63% (inactive) | -5.35% (inactive) and 24% (inactive) | 20% (inactive) | 39% (inactive) | 8.65% (inactive) and -62% (inactive) | 25% (inactive) | 45% (inactive) | 4.85% (inactive) and -30.4% (inactive) | 21% (inactive) | 55% (inactive) | 23.5% (inactive) and -6.55% (inactive) | 24% (inactive) | 68% (inactive) | -15.2% (inactive) and -46.8% (inactive) | 26% (inactive) | 71% (active) | -18.6% (inactive) and -43.7% (inactive)
COC(=O)[C@]1(C)CCC[C@]2(C)c3cc(C(C)=O)c(C(C)C)cc3CC[C@@H]12 | -1% (inactive) | -11% (inactive) | 92.5% (active) and -4.55% (inactive) | 7% (inactive) | 10% (inactive) | 95.5% (active) and -11.9% (inactive) | -4% (inactive) | -27% (inactive) | 93.5% (active) and -5.45% (inactive) | -1% (inactive) | -2% (inactive) | 99.5% (active) and -40.8% (inactive) | 1% (inactive) | 0% (inactive) | 98.5% (active) and -5.05% (inactive) | -2% (inactive) | 8% (inactive) | 97% (active) and -12.2% (inactive)
COC(=O)c1ccc(O)c(OC)c1 | -1% (inactive) | -5% (inactive) | -25.2% (inactive) | 1% (inactive) | -3% (inactive) | -2.35% (inactive) | 0% (inactive) | -1% (inactive) | -8.9% (inactive) | -2% (inactive) | 2% (inactive) | 28.1% (inactive) | 12% (inactive) | 27% (inactive) | 12.8% (inactive) | -4% (inactive) | -3% (inactive) | 9.5% (inactive)
OC1CC2CCCC(C1)C2 (stereo not given) | -2% (inactive) | 3% (inactive) | -17.8% (inactive) | 4% (inactive) | 1% (inactive) | 17.8% (inactive) | -2% (inactive) | 3% (inactive) | -12.2% (inactive) | -5% (inactive) | -3% (inactive) | 72.5% (active) | 0% (inactive) | -10% (inactive) | -18.6% (inactive) | -1% (inactive) | -2% (inactive) | -1.65% (inactive)
CCN(CC)CCC(=O)/C=C/c1ccccc1 | 31% (inactive) | 95% (active) | 99.3% (active) and 29.2% (inactive) | 27% (inactive) | 100% (active) | 99.6% (active) and 56.1% (inactive) | 60% (inactive) | 100% (active) | 99.5% (active) and 28.6% (inactive) | 42% (inactive) | 97% (active) | 99.3% (active) and 6.75% (inactive) | 58% (inactive) | 99% (active) | 99.5% (active) and 49.5% (inactive) | 32% (inactive) | 99% (active) | 99.3% (active) and 36% (inactive)
CCOc1ccc(NC(=O)/C(=C\c2ccc(C)cc2)C(C)=O)cc1 | -17% (inactive) | -1% (inactive) | -32% (inactive) and 8.1% (inactive) | -2% (inactive) | -3% (inactive) | -2.3% (inactive) and -25.1% (inactive) | 9% (inactive) | -4% (inactive) | 2.9% (inactive) and 3.65% (inactive) | -6% (inactive) | 5% (inactive) | -24.8% (inactive) and -8.15% (inactive) | -3% (inactive) | -5% (inactive) | -2.4% (inactive) and -19.2% (inactive) | -3% (inactive) | -5% (inactive) | 6% (inactive) and 0.5% (inactive)
CCCCCCCCCCCCCCCCCC(=O)NCCO | -3% (inactive) | -6% (inactive) | -12.3% (inactive) and 16.8% (inactive) | -1% (inactive) | -5% (inactive) | -6.6% (inactive) and -7.3% (inactive) | 0% (inactive) | -4% (inactive) | -20.2% (inactive) and -8.5% (inactive) | 1% (inactive) | -8% (inactive) | -23.9% (inactive) and 37.4% (inactive) | 4% (inactive) | 7% (inactive) | -3.75% (inactive) and 1.55% (inactive) | 0% (inactive) | -8% (inactive) | 3.7% (inactive) and 10.8% (inactive)
NC(=O)c1cc(Br)cc(Br)c1O | 14% (inactive) | 79% (active) | 62.2% (inactive) | -13% (inactive) | 86% (active) | 75.1% (active) | 9% (inactive) | 90% (active) | 48.5% (inactive) | 5% (inactive) | 87% (active) | 94.5% (active) | 1% (inactive) | 77% (active) | 89.8% (active) | -10% (inactive) | 85% (active) | 79.6% (active)
c1ccc(-c2conc2-c2ccccc2)cc1 | -22% (inactive) | 95% (active) | 60.8% (inactive) | -7% (inactive) | 91% (active) | 19.1% (inactive) | 9% (inactive) | 90% (active) | 31.4% (inactive) | -32% (inactive) | 68% (inactive) | -2.5% (inactive) | -20% (inactive) | 92% (active) | 54% (inactive) | -10% (inactive) | 95% (active) | 71.3% (active)
COc1cc2c(cc1O)C1CN(C2)Cc2cc(OC)c(O)cc21 | -5% (inactive) | 67% (inactive) | 51.4% (inactive) | -3% (inactive) | 78% (active) | 35% (inactive) | -11% (inactive) | 76% (active) | 30.3% (inactive) | 2% (inactive) | 75% (active) | 79.2% (active) | -2% (inactive) | 69% (inactive) | 33.7% (inactive) | 14% (inactive) | 80% (active) | 74.3% (active)
COc1ccccc1NC(=O)C(/C=N/C(=S)NCCNc1ccc(OC)c(OC)c1)=C(\C)O | 1% (inactive) | 3% (inactive) | 9.7% (inactive) | -55% (inactive) | -10% (inactive) | -2.25% (inactive) | 2% (inactive) | -8% (inactive) | 16.4% (inactive) | -22% (inactive) | -14% (inactive) | 43.2% (inactive) | 2% (inactive) | -27% (inactive) | 7.25% (inactive) | 10% (inactive) | -2% (inactive) | 15.1% (inactive)
O=C1/C(=C/c2ccc(Cl)cc2)CNC/C1=C\c1ccc(Cl)cc1 | 83% (active) and 48% (inactive) | 79% (active) and 71% (active) | 76.7% (active) and 86.2% (active) | 76% (active) and 48% (inactive) | 87% (active) and 78% (active) | 81.8% (active) and 89.5% (active) | 88% (active) and 58% (inactive) | 88% (active) and 91% (active) | 87.2% (active) and 86.7% (active) | 69% (inactive) and 44% (inactive) | 85% (active) and 73% (active) | 83.8% (active) and 83.5% (active) | 90% (active) and 46% (inactive) | 85% (active) and 95% (active) | 79.9% (active) and 85.3% (active) | 91% (active) and 66% (inactive) | 75% (active) and 88% (active) | 81.2% (active) and 79.2% (active)
COC(=O)C1=COC(C)C2C[n+]3ccc4c([nH]c5ccccc54)c3CC12 (stereo not given) | 23% (inactive) | 25% (inactive) | -11.6% (inactive) and 6.35% (inactive) | 22% (inactive) | 25% (inactive) | -34% (inactive) and 31.9% (inactive) | 17% (inactive) | 38% (inactive) | -11.2% (inactive) and 17.6% (inactive) | 21% (inactive) | 30% (inactive) | -8.3% (inactive) and -15.8% (inactive) | 22% (inactive) | 35% (inactive) | -31.1% (inactive) and 38.2% (inactive) | 23% (inactive) | 39% (inactive) | -18.1% (inactive) and 43.3% (inactive)
C=C[C@]1(C)C=C2C(O)CC3C(C)(C)CCC[C@]3(CO)C2CC1 (stereo not given in full) | 8% (inactive) | 99% (active) | 99.2% (active) | 13% (inactive) | 100% (active) | 99.6% (active) | 17% (inactive) | 97% (active) | 99.5% (active) | 13% (inactive) | 99% (active) | 99.3% (active) | 4% (inactive) | 99% (active) | 99.5% (active) | 26% (inactive) | 99% (active) | 99.2% (active)
